# Where a name gives a salt, the structure may show the parent alone. ± gives the standard deviation.
# Assays:
# Jurkat [1] = experiment: mean cell size (FSC-A) relative to DMSO control (fraction of control); higher = larger cells; details: 48 h
# Summary of the method: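 Jurkat cells at 600 cells/µl were incubated for 1 h and then treated for 48h with the Enzo Screen-Well FDA Approved Drug Library v2.0 at 25µM, with DMSO at 0.9% (v/v) final. Compounds that reduced counts below 20% of controls were retested in 10-fold dilutions down to 25nM. Cell count and mean cell size, taken as forward scatter area, were measured by flow cytometry relative to solvent-only controls. Each plate carried 6-12 controls, and values are means of 3 biological replicates.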
# Jurkat [2] = experiment: cell count relative to DMSO control (fraction of control); higher = more cells (less growth inhibition); details: 48 h
Structure (SMILES),mean cell size (Jurkat [1]),cell count (Jurkat [2])
CCCc1nc(C)c2c(=O)nc(-c3cc(S(=O)(=O)N4CCN(CC)CC4)ccc3OCC)[nH]n12 [Vardenafil] (concentration: 25 µM),0.966 ± 0.021,0.646 ± 0.099
CCS(=O)(=O)CCn1c([N+](=O)[O-])cnc1C [Tinidazole] (concentration: 25 µM),0.992 ± 0.049,0.528 ± 0.018
O=C(O)C1(C(=O)O)CCC1.[NH2-].[NH2-].[Pt+2] [Carboplatin] (concentration: 25 µM),1.08 ± 0.016,0.51 ± 0.029
CCCCC[C@H](O)/C=C/[C@H]1[C@H](O)CC(=O)[C@@H]1CCCCCCC(=O)O [Alprostadil] (concentration: 25 µM),0.872 ± 0.0094,0.73 ± 0.12
C1N2CN3CN1CN(C2)C3 [Methenamine Hippurate] (concentration: 25 µM),1.03 ± 0.063,0.89 ± 0.1
COc1c(N2C[C@@H]3CCCN[C@@H]3C2)c(F)cc2c(=O)c(C(=O)O)cn(C3CC3)c12 [Moxifloxacin·HCl] (concentration: 25 µM),0.919 ± 0.01,0.632 ± 0.14
CNC(=C[N+](=O)[O-])NCCSCc1ccc(CN(C)C)o1 [Ranitidine·HCl] (concentration: 25 µM),1 ± 0.049,0.895 ± 0.11
CCCc1nn(C)c2c(=O)[nH]c(-c3cc(S(=O)(=O)N4CCN(C)CC4)ccc3OCC)nc12 [Sildenafil Citrate] (concentration: 25 µM),1.02 ± 0.055,0.719 ± 0.22
CC/C(=C(\c1ccccc1)c1ccc(OCCN(C)C)cc1)c1ccccc1 [Tamoxifen Citrate] (concentration: 25 µM),0.908 ± 0.015,0.314 ± 0.11
C[C@H]1C[C@@H]2[C@H]([C@@H](O)C[C@@]3(C)[C@H]2CC[C@]3(O)C(=O)CO)[C@@]2(C)C=CC(=O)C=C12 [Methylprednisolone] (concentration: 25 µM),0.908 ± 0.013,0.873 ± 0.025
CCn1cc(C(=O)O)c(=O)c2cc(F)c(N3CCNCC3)cc21 [Norfloxacin] (concentration: 25 µM),0.9213 ± 0.0047,0.982 ± 0.014
CCCCNC(=O)NS(=O)(=O)c1ccc(C)cc1 [Tolbutamide] (concentration: 25 µM),0.976 ± 0.032,0.606 ± 0.22
CN1C2CCCC1CC(NC(=O)c1nn(C)c3ccccc13)C2 (stereo not drawn) [Granisetron·HCl] (concentration: 25 µM),0.9687 ± 0.004,0.899 ± 0.037
COc1ccc(C[C@@H]2c3cc(OC)c(OC)cc3CC[N@+]2(C)CCC(=O)OCCCCCOC(=O)CC[N@@+]2(C)CCc3cc(OC)c(OC)cc3[C@H]2Cc2ccc(OC)c(OC)c2)cc1OC [Cisatracurium Besylate] (concentration: 25 µM),1.004 ± 0.009,0.624 ± 0.064
CCC[C@@H]1C[C@@H](C(=O)N[C@@H]([C@H]2O[C@H](SC)[C@H](O)[C@@H](O)[C@H]2O)[C@@H](C)O)N(C)C1 [Lincomycin·HCl] (concentration: 25 µM),1.1 ± 0.045,0.754 ± 0.11
Cn1c(=O)c2c(ncn2C)n(C)c1=O [Caffeine] (concentration: 25 µM),0.986 ± 0.046,1 ± 0.093
CCOC(=O)[C@H](CCc1ccccc1)N[C@@H](C)C(=O)N1Cc2cc(OC)c(OC)cc2C[C@H]1C(=O)O [Moexipril·HCl] (concentration: 25 µM),0.9426 ± 0.0064,0.587 ± 0.074
Cn1c(=O)c2nc[nH]c2n(C)c1=O [Theophylline] (concentration: 25 µM),0.947 ± 0.041,1.05 ± 0.031
CCC[C@H](N[C@@H](C)C(=O)N1[C@H](C(=O)O)C[C@@H]2CCCC[C@@H]21)C(=O)OCC [Perindopril Erbumine] (concentration: 25 µM),0.995 ± 0.051,0.637 ± 0.091
